Screening data from PubChem BioAssay.
HT1080-NT tox – kills 2HG-producing HT-1080-NT fibrosarcoma cells; HT-1080-NT fibrosarcoma viability, CellTiter-Glo ATP luminescence, 48 h; Potency, µM (doses to about 46.1 µM), for inactives: top-dose activity, negative = less viability, actives largely listed as cytotoxic; 1.6% of 360,000 active; AID 686970;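 also: NT is the 2HG producing partner of a matched IDH1 knockdown line; potency is read from the fitted curve at half-maximal effect; 0% = DMSO-treated cells and -100% = media-only wells without cells; nearly all actives have a fitted effect of over 55% in size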
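Fibrosarcoma NT cells, 750 per well in 5% FBS RPMI, were exposed to compound for 48 hours. Viability: CellTiter-Glo luminescence.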
TDP1 cell CPT – growth inhibition of DT40 Tdp1-/-;hTDP1 cells with camptothecin (screen for TDP1 inhibitors); chicken DT40 Tdp1-/-;hTDP1 cells + 20 nM CPT, ATP luminescence, 48 h; Potency, µM (top dose mostly 46.2 µM), for the others: at the highest dose activity change, negative = growth inhibition, hits mostly inhibitors; 12% of 420,000 active; also: potency is read from the fitted curve at half-maximal effect; nearly all actives have a fitted effect of over 55% in size
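Chicken DT40 Tdp1-/- cells complemented with human TDP1, 400 cells/well, exposed to compounds plus 20 nM camptothecin for at least 48 h at 37 C; viability read as ATP content by CellTiter-Glo luminescence.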
TDP1 cell noCPT – qHTS for Inhibitors of human tyrosyl-DNA phosphodiesterase 1 (TDP1): qHTS in cells in absence of CPT; Potency, µM (series often up to 46.2 µM), for the others: top-dose activity change, negative = growth inhibition, hits mostly inhibitors; DT40 Tdp1-/- hTDP1 cells, no CPT, ATP luminescence, 48 h; 15% of 420,000 active; AID 686978, 2013; also: potency is read from the fitted curve at half-maximal effect; nearly all actives have a fitted effect of over 55% in size
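No-CPT arm: Tdp1-/-;hTDP1 DT40 cells (400/well) plus compounds, incubated ≥48 hr at 37 °C. Readout CellTiter-Glo luminescence.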
IL-1B inflam inh – blocks inflammasome-driven IL-1 beta release; THP-1 LPS/ATP IL-1B secretion, AlphaLISA, 16 h; hits give low values; activity change, % at 57.5 µM; 4.7% of 360,000 active; AID 743279; in the data active = activity change below about -50%; inconclusive = mostly about -30% to -49%
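Secreted IL-1B measured by AlphaLISA bead assay after 16 h compound exposure of THP-1 cells; compounds (final up to 57.5 uM) added 1 h before LPS (250 ng/mL) and ATP (1.25 mM) stimulation; lower signal means less secretion.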
ELG1 repair inh – blocks ELG1-dependent DNA repair in HEK293T cells; HEK293T ELG1-luciferase reporter, luminescence, 16 h; DNA damage induced by 5-fluorouridine; Potency, µM (top dose mostly 46.1 µM), for inactives: at the top dose activity change, negative = inhibition, actives largely listed as inhibitors; 2.3% of 330,000 active; AID 504467; also: potency is read from the fitted curve at half-maximal effect; nearly all actives have a fitted effect of over 55% in size
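Reporter activity after DNA damage by 5-fluorouridine is monitored. Compound-treated cells incubate 16 hr at 37 °C, then ONE-Glo is added for 30 min before luminescence reading.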
HT1080 IDH1KD tx – HT-1080 IDH1 knockdown cell toxicity (counter line); Potency, µM (series often up to 46.1 µM), without a hit: at the top dose activity, negative = toxicity, usual class: cytotoxic; 2% of 360,000 active; HT-1080 IDH1 knockdown viability, ATP luminescence, 48 h; AID 686971;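 also: potency is read from the fitted curve at half-maximal effect; 0% = DMSO wells and -100% = cell-free medium wells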
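HT-1080-IDH1KD cells (IDH1 knocked down), 750/well in RPMI with 5% FBS, treated with compound 48 h at 37 degrees C. Viability by CellTiter-Glo luminescence, normalised to DMSO and no-cell wells; concentration-response curves classed.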
Starred values were filed as active, the others as inactive; i = inactive; ? = inconclusive; / = no result given; [ ] = another dose, or the depositor's remark. Hits are enriched below; roughly 19% of the tested compounds scored in any of these assays. Unless noted, calls follow the shape of the dose curve; as a rule, active = well fitted curve in the direction sought with a large enough effect; inconclusive = small, poorly fitted or top-dose-only effect, or another doubt; inactive = no such curve, though single readings can be large; an effect the other way counts as inactive or inconclusive. Unless noted, % is scaled to controls: 0 for no effect and ±100 for the full control effect.

SMILES | HT1080-NT tox | TDP1 cell CPT | TDP1 cell noCPT | IL-1B inflam inh | ELG1 repair inh | HT1080 IDH1KD tx
COC(=O)CC1C(=O)NCCN1C(=O)c1cc(OC)c(OC)cc1OC (stereo not drawn) | 12% | -2% | -15% | 15 | -3% | 0%
COc1cccc(NC(=O)CC2NCCNC2=O)c1 (stereo not drawn) | / | 21% | 2% | / | / | /
COc1ccc(CC(=O)Nc2oc(-c3ccccc3)c(-c3ccccc3)c2C#N)cc1OC | -2% | -13% | ? | -7 | 23µM* | -16%
O=C1OC(c2ccc(F)cc2)=N/C1=C\c1ccc(Br)o1 | 5% | ? | 13µM* | 3 | 6% | 17%
O=C(Cn1cc([N+](=O)[O-])nc1[N+](=O)[O-])N1CCN(c2ccccc2)CC1 | -21% | 16µM* | ? | ? | ? | 26µM*
Cc1cc(C)cc(NC(=O)COc2coc(CN3CCc4ccccc43)cc2=O)c1 | ? | ? | ? | 8 | -15% | ?
COc1ccc2c(c1)[C@H]1[C@H](CO2)[C@H](c2ccccc2)[C@]2(C)C(=O)Nc3ccc(C)cc3C(=O)N12 | -26% | ? | ? | -28 | -25% | -16%
CCC1CCCCN1C(=O)c1cc(COc2ccc(-n3cncn3)cc2)on1 (stereo not drawn) | ? | 18µM* | 16µM* | i | -2% | -3%
CCCCCCSc1ccc([C@H]2N[C@@](CC(C)C)(C(=O)OC)[C@H]3C(=O)N(CC)C(=O)[C@@H]23)cc1 | -13% | 21µM* | 21µM* | 16 | -8% | 1%
COc1ccc(S(=O)(=O)N(C)C[C@@H]2Oc3c(NS(C)(=O)=O)cccc3C(=O)N([C@@H](C)CO)C[C@H]2C)cc1 | -2% | 2% | -12% | 18 | ? | 2%
COc1ccc(-c2csc(C(O)c3ccc(F)c(OC)c3)n2)cc1 (stereo not drawn) | ? | 13µM* | 15µM* | -4 | / | -20%
COc1ccc2c(c1)cc1c(=O)n(CC(=O)NC3CCCCC3)nc(C)n12 | / | 8% | 3% | / | / | /
Cc1ccc(NC(=O)C2CCCN(c3ncnc4c3nc3n4CCCCC3)C2)c(Br)c1 (stereo not drawn) | / | 5.8µM* | 4.1µM* | / | / | /
Cc1ccc2c(=O)n3c(nc2c1)C(C)NC(=O)c1cccnc1-3 (stereo not drawn) | 2% | -19% | -4% | 31 | / | -3%
COc1ccc(-c2cc(C(F)(F)F)nc(N3CCN(Cc4ccccc4)CC3)n2)cc1OC | -3% | ? | ? | 19 | -17% | 0%
CCOC(=O)[C@]12CCC=C1N(CCC1=CCCCC1)C(=O)[C@H](CC(=O)N1CCN(C(=O)c3ccco3)CC1)C2 | 17% | ? | ? | -3 | / | 10%
COc1ccc(C(=O)Nc2nnc(SCc3cc(=O)n4cc(Cl)ccc4n3)s2)cc1 | / | -10% | -7% | / | / | /
Cc1ccc(S(=O)(=O)C2CCN(c3nc(-c4cccs4)nc4ccccc34)CC2)cc1 | -1% | 11µM* | ? | / | / | 19%
COC(=O)N/N=C/c1ccccc1OCCOc1ccc(OC)cc1 | ? | -92% | 16µM* | -11 | 15% | -21%
CCCCn1c(SCC(=O)NCc2ccccc2)nc2ccc(N3CCOCC3)cc2c1=O | 3% | -21% | 1.5µM* | -8 | ? | -13%
S=C(NCc1ccccc1)NN1CCOCC1 | 2% | -6% | -14% | 25 | 6% | -1%
COc1cccc(-c2ccc3c(c2)C2CC3CCN2C(=O)c2ccc(-c3ccccc3)cc2)c1 (stereo not drawn) | -10% | ? | 18µM* | -1 | / | -15%
Cc1ccc(CN2C[C@H](Sc3ccccn3)C[C@H]2C(=O)Nc2ccc3sc(C)nc3c2)c(C)c1 | / | 20%[9.04 µM] | -16% | / | / | /
Cc1ccccc1CN1CCN(S(=O)(=O)c2ccc(Cl)s2)CC1 | -13% | 23µM* | ? | -8 | -15% | -17%
COc1cccc(NC(=O)Cn2cc(C=O)c3ccccc32)c1 | -26% | 16µM* | 26µM* | 36 | ? | -14%
SMILES | HT1080-NT tox | TDP1 cell CPT | TDP1 cell noCPT | IL-1B inflam inh | ELG1 repair inh | HT1080 IDH1KD tx
O=S(=O)(NCc1ccc(F)cc1)c1ccc(N2CCCCS2(=O)=O)cc1 | / | 23µM* | 21µM* | / | / | /
COc1ccc(CC(=O)Nc2cccc(SC)c2)cc1OC | -21% | 12µM* | 9.2µM* | 9 | 5.2µM* | -1%
CN(C)Cc1c(O)ccc2cc(-c3nc4ccccc4n3C)c(=O)oc12 | 3% | -2% | 4% | 28 | ? | 17%
CCOC(=O)c1[nH]c(=S)n(-c2ccccc2)c1C(=O)OCC | 6% | 12% | 2% | 6 | / | 0%
CCC1CN(CCNC(=O)c2ccc3c(c2)OCO3)Cc2cc(OC)ccc2O1 (stereo not drawn) | / | -5%[9.04 µM] | ? | / | / | /
CC(C)(C)S(=O)(=O)N1Cc2cc(CO)cc(CCO)c2[C@@H]1CCO | 4% | 7% | -2% | 21 | / | 2%
CNC(=O)c1cc(NC(=O)CCn2nc(-c3ccc(C)cc3)c3ccccc3c2=O)ccc1OC | 17% | ? | ? | -50* | ? | -6%
C/C(=N\Nc1ccc(S(N)(=O)=O)cc1[N+](=O)[O-])c1ccc2c(c1)OCO2 | ? | -28% | 15µM* | 37 | ? | ?
CC(NS(=O)(=O)c1ccc2c(c1)CC(C)N2C(=O)C1CC1)c1ccccc1 (stereo not drawn) | -1% | -22% | 8% | -11 | -11% | 0%
CCC(=O)OCCNc1cc(Sc2nc3ccccc3s2)c2nonc2c1[N+](=O)[O-] | -58% | 1.6µM* | 2.1µM* | -14 | 9% | 2.8µM*
COc1ccc(C(O)c2nc(-c3ccc(F)c(Cl)c3)cs2)cc1 (stereo not drawn) | ? | ? | ? | 0 | / | ?
O=C(Cn1c(=O)nc(-c2ccccc2)c2cc(Cl)ccc21)N1CCN(c2ccc(F)cc2)CC1 | / | 16% | -13% | / | / | /
CC1=NN(C(N)=S)C(=O)C1N=Nc1ccc(Cl)cc1 (stereo not drawn) | -6% | 0.52µM* | 1.5µM* | 5 | ? | -18%
COc1ccccc1-c1cc(-n2ccnc2)ncn1 | / | -2% | -4% | / | / | /
OCC[C@H]1C[C@H](O)[C@@H](O)[C@@]2(CCCO2)O1 | 8% | -9% | -7% | -5 | / | 8%
COCCNC(=O)CN(CCc1ccccc1)S(=O)(=O)c1ccc(OC)cc1 | -2% | -15% | 4% | -9 | 4% | 7%
COCCNC(=O)NC(=O)CN1C(=O)NC(Cc2c[nH]c3ccccc23)C1=O (stereo not drawn) | -14% | 10% | -8% | 26 | 24% | -18%
